Values joined by “and” are separate entries in the source; they are usually repeats but may differ in a detail not shown here. Equal entries are not always repeated. A number with no mark means an inactive call. Records with an inconclusive call do not appear. Active and inactive are the calls of the source. Unless noted, calls come from the whole dose curve; as a rule, active = well fitted curve in the direction sought with a large enough effect in the repeat runs; inconclusive = weak or mixed curves; inactive = no such curve, though single readings can be large; an effect the other way counts as inactive or inconclusive.

Test [1] can be described thus: qHTS assay to test for compound auto fluorescence at 535 nm (green) in HEK293 cells (AID 720680).
Test [2] can be described thus: qHTS assay to test for compound auto fluorescence at 460 nm (blue) in HEK293 cell free culture (AID 720681). In short, it runs like this: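 Compounds were added to cell-free DMEM with 10% FBS and fluorescence read directly. The blue channel used 405 nm excitation and 460 nm emission, with triamterene as the reference fluorophore.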
(In qHTS, concentration-response curves come from the screen itself.)

The nature of test [3]: qHTS assay to test for compound auto fluorescence at 590 nm (red) in HEK293 cell free culture (AID 720683). Put shortly:
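Cell-free wells of DMEM with 10% FBS received compound, and intrinsic fluorescence was read at excitation/emission 540/590 nm. Values expressed as equivalence to Rose Bengal sodium.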

A short description of test [4]: qHTS assay to test for compound auto fluorescence at 590 nm (red) in HepG2 cell free culture (AID 720684). In short, it runs like this: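 Auto fluorescence equivalency versus Rose Bengal sodium, red channel Ex/Em 540/590 nm; compounds in cell-free MEM/10% FBS; DMSO vehicle control.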
Test [5] is described as follows: qHTS assay to test for compound auto fluorescence at 460 nm (blue) in HepG2 cell free culture (AID 720685). In short, it runs like this:
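Cell-free plates of MEM plus 10% FBS received 23 nL compound or DMSO vehicle; blue-channel (405/460 nm) intensity scored against triamterene as reference fluorophore.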

Test [6] in a line: qHTS assay to test for compound auto fluorescence at 535 nm (green) in HepG2 cell free culture (AID 720686).
Test [7] in a line: qHTS assay to test for compound auto fluorescence at 460 nm (blue) in HepG2 cells (AID 720687). Put shortly: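 HepG2 cells in MEM with 10% FBS, attached overnight at 37 C, were exposed to compound or DMSO for 1 hr at 37 C, 5% CO2. Blue fluorescence was read at 405/460 nm, with triamterene as reference fluorophore.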
Test [8] can be described thus: qHTS assay to identify small molecule antagonists of the glucocorticoid receptor (GR) signaling pathway - cell viability counter screen (AID 720693). Note: nearly all actives have a fitted effect of over 55% in size.
A short description of test [9]: qHTS assay for identifying genotoxic compounds that show differential cytotoxicity against isogenic chicken DT40 cell lines with known DNA damage response pathways - wild type cell line (AID 743012). Note: nearly all actives have a fitted effect of over 60% in size. Note: potency is the fitted concentration of half-maximal effect. In short, it runs like this:
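Viability by ATP luminescence (CellTiter-Glo, 30 min RT) after 40 h compound treatment at 37 C/5% CO2, using 300 parental DNA repair-proficient DT40 cells per well.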

Test [10] can be described thus: qHTS assay to identify small molecule antagonists of the androgen receptor (AR) signaling pathway - cell viability counter screen (AID 743033; note: nearly all actives have a fitted effect of over 45% in size; note: potency is the fitted concentration of half-maximal effect).
Test [11] in a line: qHTS assay to identify small molecule antagonists of the androgen receptor (AR) signaling pathway using the MDA cell line - cell viability counter screen (AID 743041; note: nearly all actives have a fitted effect of over 45% in size; note: potency is the fitted concentration of half-maximal effect). Put shortly: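 Compound exposure lasted 16 h at 37C in MDA-kb2 AR-luc cells stimulated with R1881. Protease-based CellTiter-Fluor reagent was applied for the final 30 min and fluorescence measured.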
The target of test [12] is Glucocorticoid receptor (Homo sapiens) (UniProt P04150). In words: qHTS assay to identify small molecule agonists of the glucocorticoid receptor (GR) signaling pathway (AID 720691; active = well fitted activation curve with a large enough effect in the signal ratio in the repeat runs, not every such curve was filed as active; the % refers to the signal ratio). In short, it runs like this: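 Agonist-mode qHTS in HeLa cells stably expressing a glucocorticoid-response-element beta-lactamase reporter. Fluorescence intensity read with FRET substrate (2 h, room temperature) after 18 h compound treatment at 37 C.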

The target is the same in test [13]. The test can be described thus: qHTS assay to identify small molecule antagonists of the glucocorticoid receptor (GR) signaling pathway (AID 720692; active = well fitted inhibition curve with a large enough effect in the signal ratio in the repeat runs, not every such curve was filed as active; the % refers to the signal ratio). Put shortly:
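Inhibition of dexamethasone-driven (5 nM final) beta-lactamase expression was measured in GRE-reporter HeLa cells over 18 h at 37C. Fluorescence was read after 2 h with the B/G FRET substrate at room temperature.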

Test [14] in a line: qHTS assay for identifying genotoxic compounds that show differential cytotoxicity against isogenic chicken DT40 cell lines with known DNA damage response pathways - Rad54/Ku70 mutant cell line (AID 743015). Note: nearly all actives have a fitted effect of over 60% in size. Note: potency is the fitted concentration of half-maximal effect.
Test [15] in a line: qHTS assay to identify small molecule antagonists of the thyroid receptor (TR) signaling pathway - cell viability counter screen (AID 743064). Note: nearly all actives have a fitted effect of over 50% in size. Note: potency is the fitted concentration of half-maximal effect. Put shortly:
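GH3.TRE-Luc rat pituitary cells dosed after 4 hr plating, co-stimulated with T3 at 1 nM final, incubated 23.5 h at 37 C. Viability measured in the same wells by CellTiter-Fluor fluorescence after 30 min further at 37 C.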

Test [16] is described as follows: qHTS assay to test for compound auto fluorescence at 535 nm (green) in HEK293 cell free culture (AID 720682). Put shortly: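 Green-label autofluorescence (485 nm excitation, 535 nm emission) measured on compound added to cell-free culture medium (DMEM, 10% FBS). Output is expressed relative to fluorescein.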
Test [17] can be described thus: qHTS assay for identifying genotoxic compounds that show differential cytotoxicity against isogenic chicken DT40 cell lines with known DNA damage response pathways - Rev3 mutant cell line (AID 743014). Note: nearly all actives have a fitted effect of over 55% in size. Note: potency is the fitted concentration of half-maximal effect.
% is set by controls: 0 for no effect and ±100 for the full control effect.

Glucocorticoid receptor (Homo sapiens), sequence (P04150 whole entry, looked up): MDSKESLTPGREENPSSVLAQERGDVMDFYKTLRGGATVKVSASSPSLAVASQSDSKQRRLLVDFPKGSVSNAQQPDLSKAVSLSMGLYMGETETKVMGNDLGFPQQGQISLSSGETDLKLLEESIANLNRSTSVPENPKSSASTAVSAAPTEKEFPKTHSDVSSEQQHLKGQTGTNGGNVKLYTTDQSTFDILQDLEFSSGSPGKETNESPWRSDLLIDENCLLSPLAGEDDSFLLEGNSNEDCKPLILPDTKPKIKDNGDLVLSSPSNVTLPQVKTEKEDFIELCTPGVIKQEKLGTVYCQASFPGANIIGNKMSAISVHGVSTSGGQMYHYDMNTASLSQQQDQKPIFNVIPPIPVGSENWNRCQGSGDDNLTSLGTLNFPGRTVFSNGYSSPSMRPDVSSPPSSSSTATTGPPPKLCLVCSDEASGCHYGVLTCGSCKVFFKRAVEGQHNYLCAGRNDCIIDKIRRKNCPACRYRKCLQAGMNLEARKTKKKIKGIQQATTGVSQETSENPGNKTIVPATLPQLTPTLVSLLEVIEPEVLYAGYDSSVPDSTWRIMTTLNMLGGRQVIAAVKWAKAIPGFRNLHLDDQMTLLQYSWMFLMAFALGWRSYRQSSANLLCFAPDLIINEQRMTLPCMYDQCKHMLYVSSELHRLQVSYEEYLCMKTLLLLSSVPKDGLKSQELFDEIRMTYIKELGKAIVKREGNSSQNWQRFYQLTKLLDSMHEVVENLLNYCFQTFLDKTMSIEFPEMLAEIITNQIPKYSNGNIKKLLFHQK

For `Cc1ccc(S)cc1`, the result in test [1], in test [3], in test [4] and in test [6] was inactive. The Potency entry in test [2], in [5], in [7], in test [8], in test [10] and in test [11] was “inactive” each time. Also, in test [9], the Potency is 61.1 µM (active).
`Cc1ccccc1N1C(=O)c2cc(S(N)(=O)=O)c(Cl)cc2NC1C` (stereo not drawn): the compound was called inactive in test [1], in [3], in test [4] and in test [6]. Moreover, the Potency result in [2], in [5], in [7], in test [12], in [13] and in test [8] was “inactive” each time. In addition, the Potency result in test [9], in test [14], in test [10], in test [11] and in test [15] was “inactive” each time.
Regarding `CC1=C(/C=C/C(C)=C\C=C\C(C)=C\C(=O)O)C(C)(C)CCC1`, the outcome in test [1], in [16], in [3], in [4] and in test [6] was inactive. Besides, the Potency result in test [2], in test [5], in [8], in [10] and in test [11] was “inactive” each time. Moreover, the Potency in test [9] was 34.4 µM (active).
Turning to `CC(C)OCC1CO1` (stereo not drawn), the compound was classed as inactive in test [1], in test [3], in test [4] and in [6]. Also, the Potency result in test [2], in [5], in test [7], in test [12], in test [13] and in test [8] was “inactive” throughout. The Potency result in [9], in [17], in test [14], in test [10] and in test [11] was “inactive” each time.
As to `CC[C@@H]([C@H](C)O)n1ncn(-c2ccc(N3CCN(c4ccc(OC[C@@H]5CO[C@@](Cn6cncn6)(c6ccc(F)cc6F)C5)cc4)CC3)cc2)c1=O`, the result in test [1], in test [3], in [4] and in test [6] was inactive. In addition, the Potency result in test [2], in [5], in [12] and in test [10] was “inactive” in each case. Moreover, the Potency in test [9] was 1.19 µM (active); in test [17] it was 1.88 µM (active); in [14], 1.68 µM (active).
As to `O=C(c1ccc(O)cc1)c1ccc(Cl)cc1`, the result in test [1], in [16], in [3], in [4] and in [6] was inactive. Further, the Potency result in [2], in test [5], in test [12] and in test [10] was “inactive” in each case. The figures for the Potency in test [17] and in [14] were 62.4 µM (active) and 55.6 µM (active), respectively.
Regarding `CCc1nn(CCCN2CCN(c3cccc(Cl)c3)CC2)c(=O)n1CCOc1ccccc1`, the result in test [1], in [3], in [4] and in test [6] was inactive. Besides, the Potency result in test [2], in test [5] and in test [8] was “inactive” in each case. Besides, the Potency was 4.22 µM (active) and 11.9 µM (active) in [9]; 7.5 µM (active) in [17]; 5.96 µM (active) and 13.3 µM (active) in test [14]; 10.7 µM (active) in test [10]; 22.1 µM (active) in test [11].
Take `C(=C\c1ccccc1)/CN1CCN(C(c2ccccc2)c2ccccc2)CC1`: in test [1], the fluorescence, % of fluorescein was 0.011% [at 18.6 µM]. For the same compound, the fluorescence, % of fluorescent control was 0.0548% [at 18.6 µM] in [2], -0.0283% [at 18.6 µM] in test [3], 0.108% [at 18.6 µM] in test [5] and 0.0775% [at 18.6 µM] in test [7]. Further, the fluorescence, % of Rose Bengal in test [4] is -0.312% [at 18.6 µM]. Also, the fluorescence, % of fluorescein control in [6] is 0.012% [at 18.6 µM]. Also, the Potency result in test [8], in test [17] and in test [10] was “inactive” throughout. In addition, the Potency in [15] is 12.7 µM (active).
Take `C=CC(C)(C)CC(=O)OC`: the call in [1], in test [3], in test [4] and in test [6] was inactive. The Potency entry in test [2], in test [5], in test [7], in test [12], in [13] and in [8] was “inactive” throughout. Further, the Potency entry in test [9], in test [17], in test [14], in [10], in test [11] and in test [15] was “inactive” throughout.

The values are drawn from PubChem BioAssay (Tox21).
